Screening results (PubChem)
MITF inh = blocks human microphthalmia-associated transcription factor; inhibition, % at 2.6 µM; AlphaScreen MITF homodimerization, bead proximity signal; O75030; actives 0.91% (n = 650,000); in the data active = inhibition above about 50%
FBW7 act = human FBW7 E3 ligase activation, primary screen; AlphaScreen FBW7–phospho-cyclin E peptide binding, activator screen; actives 0.13% (n = 650,000); normalized activity (activation), % at 26.1 µM; in the data active = normalized activity above about 1.9%;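 note: purified mutant Fbw7 with reduced substrate affinity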
GPR151 activ = human GPR151 activation | activation, % at 11.2 µM | Q8TDV0 | actives 1% (n = 650,000) | PathHunter beta-arrestin GPR151 cells, luminescence; in the data active = activation above about 4.9%
Target sequence (Q8TDV0 whole entry, looked up): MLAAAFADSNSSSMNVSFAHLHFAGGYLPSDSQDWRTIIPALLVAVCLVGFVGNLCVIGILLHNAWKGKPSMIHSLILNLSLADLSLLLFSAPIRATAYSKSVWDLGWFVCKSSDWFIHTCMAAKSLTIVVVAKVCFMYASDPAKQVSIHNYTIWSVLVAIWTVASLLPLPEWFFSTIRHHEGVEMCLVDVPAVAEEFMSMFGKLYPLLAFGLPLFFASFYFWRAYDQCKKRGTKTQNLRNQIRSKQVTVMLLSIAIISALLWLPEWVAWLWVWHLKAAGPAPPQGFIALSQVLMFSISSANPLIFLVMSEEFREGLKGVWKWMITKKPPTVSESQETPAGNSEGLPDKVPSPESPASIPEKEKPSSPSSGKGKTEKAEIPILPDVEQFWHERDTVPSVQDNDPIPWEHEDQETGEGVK
TEAD-YAP block = TEAD-YAP interaction inhibition; HEK-TIYL cells, TEAD-Gal4/YAP UAS-luciferase luminescence; inhibition, % at 9.12 µM; actives 1.4% (n = 640,000); AID 1259422; in the data active = inhibition above about 32%
MITF inh conf = confirmation of human MITF inhibitors. shares compounds with MITF inh. AlphaScreen MITF homodimerization, biotin/His-MITF beads. inhibition, % at 2.6 µM. actives 16% (n = 4,700). AID 1259372;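 active = inhibition above a cutoff derived from the DMSO control wells, cut at about 28% in these data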;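 note: inhibitors lower the bead chemiluminescence by keeping MITF from dimerizing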
AlphaScreen DR = optically interferes with AlphaScreen signal in dose response; IC50, µM; shares compounds with MITF inh; AlphaScreen optical interference counterscreen, cell-free; actives 6% (n = 480); AID 1259373; call rule not given here
AS interf ctr = optically interferes with AlphaScreen signal; shares compounds with MITF inh; LysRS AlphaScreen counterscreen, signal interference, triplicate; inhibition, % at 2.6 µM; actives 7.6% (n = 4,700); AID 1259376;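 active = inhibition above a cutoff derived from the DMSO control wells, cut at about 30% in these data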
Each line names hits and unclear results; the compound was inactive in the other large screens (follow-up assays come after a bar, where shown). Hits are enriched below; roughly 3.5% of the tested compounds scored in any of these assays.

O=C(Nc1ccc(N2CCOCC2)cc1)c1ccc2nc(Nc3ccccn3)sc2c1	MITF inh 70 | MITF inh conf 79 | AlphaScreen DR inactive | AS interf ctr inactive
COc1cc(OC)c(C(=O)OCC(=O)Nc2ccccc2C#N)cc1OC	none
Fc1cc(F)c(F)c(SCCc2ccncc2)c1F	MITF inh 90 | MITF inh conf inactive | AS interf ctr inactive
CC(C)(C)c1[nH]nc2c1C(c1cccc(OC(=O)c3ccco3)c1)C(C#N)=C(N)O2 (stereo not given)	none
COc1ccc(/C=C2\N=C(c3ccc4c(c3)OCO4)OC2=O)cc1	none
CC1CCC(N2CCN(Cc3cccnc3)CC2)CC1 (stereo not given)	MITF inh 84 | MITF inh conf inactive | AS interf ctr inactive
CCOc1ccc(OCCNC(C)C)cc1	none
O=C(c1ccccc1)N1CCN(CC(O)COCc2ccccc2)CC1 (stereo not given)	MITF inh 56 | MITF inh conf inactive | AS interf ctr inactive
CCC(c1nnc(SCC(=O)N(C)C)o1)N(C)C (stereo not given)	MITF inh 81 | MITF inh conf inactive | AS interf ctr inactive
CCOc1ccc2nc(NCc3ccc(F)cc3)sc2c1	none
CN1CCN(CCOc2ccc(Cl)cc2C(C)(C)C)CC1	MITF inh 78.6 | MITF inh conf inactive | AS interf ctr inactive
Nc1nonc1-c1noc(-c2ccccc2Br)n1	MITF inh 76.7 | MITF inh conf inactive | AS interf ctr inactive
CC(=O)CSc1nnc(C)n1-c1ccc(N(C)C)cc1	none
O=C(C1CCN(Cc2cccnc2)CC1)N1CCN(C/C=C/c2ccccc2)CC1	MITF inh 58 | MITF inh conf inactive | AS interf ctr inactive
Cc1nnc(NCC2CCCO2)[nH]c1=O (stereo not given)	none
Clc1cc2c(c3ncccc13)OCN(Cc1ccccn1)C2	MITF inh 114.5 | MITF inh conf 65.1 | AS interf ctr 87.8
O=C(C1CCC1)N1CCC(Cn2cnc3ccccc32)CC1	MITF inh 52 | MITF inh conf inactive | AS interf ctr inactive
Cc1nc(NCc2ccco2)c2c(C)c(C)sc2n1	MITF inh 59, TEAD-YAP block 43 | MITF inh conf inactive | AS interf ctr inactive
C1=CCC(CN2CCN(C3CCCCC3)CC2)CC1 (stereo not given)	MITF inh 51.4 | MITF inh conf inactive | AS interf ctr inactive
Cc1cccc(C)c1NC(=O)CSc1nnc(-c2ccco2)n1C	none
O=C(CSc1nnc(-c2cccc(Cl)c2)o1)Nc1ccccc1	MITF inh 82 | MITF inh conf inactive | AS interf ctr inactive
CCCCN(C)CCCNC(=O)CSCc1ccccc1Cl	MITF inh 76 | MITF inh conf inactive | AS interf ctr inactive
CCN1CCN(CCCCOc2ccccc2OC(C)C)CC1	MITF inh 50.8 | MITF inh conf inactive | AS interf ctr inactive
COC(=O)c1ccccc1OCCCCN1CC(C)OC(C)C1 (stereo not given)	MITF inh 63 | MITF inh conf inactive | AS interf ctr inactive
CN(C)CCCN(C(=O)c1ccc2c(c1)OCCO2)c1nc2c(F)cc(F)cc2s1	none
Cc1ccc(-c2cnc(NCC(C)C)c3nccn23)cc1	none
C=CCNCCCOc1ccc(C)cc1[N+](=O)[O-]	none
O=C(CSc1ccc2nnc(-c3cccnc3)n2n1)N1CCCCCC1	none
c1cncc(-c2n[nH]c(C3CCN(Cc4ccncc4)CC3)n2)c1	MITF inh 54 | MITF inh conf inactive | AS interf ctr inactive
Cc1cc(C)nc(OCc2ccccc2Cl)n1	none
COc1ccc(NC(=O)CSc2nc(=O)n(CCN(C)C)c3c2CCC3)cc1OC	none
CN(C)CCOCCOc1cccc2ccccc12	MITF inh 63 | MITF inh conf inactive | AS interf ctr inactive
Oc1ccc(/C=N/Nc2nnc3c(n2)[nH]c2ccccc23)cc1	none
Cn1c(=O)n(CC(=O)NCc2ccco2)c2cccnc21	none
CCc1ccccc1NC(=O)C(NS(=O)(=O)c1ccc2nc(C)sc2c1)C(C)C (stereo not given)	none
O=C(CNCc1ccccc1Cl)Nc1ccccc1N1CCOCC1	MITF inh 62 | MITF inh conf inactive | AS interf ctr inactive
CCCn1c(-c2ccc(OC)cc2)nc2c(c(=O)c3ccccc3n2C)c1=O	MITF inh 90 | MITF inh conf inactive | AS interf ctr inactive
CC(C)N1CCC(N(CCN(C)C)C(=S)Nc2cccc(F)c2)CC1	none
COc1cccc(CN2CCN(Cc3ccccc3C(F)(F)F)CC2)c1OC	MITF inh 67 | MITF inh conf inactive | AS interf ctr inactive
COc1cc(CN2CCN(Cc3ccncc3)CC2)cc(OC)c1OC	MITF inh 70.5 | MITF inh conf inactive | AS interf ctr inactive
CC(C)Sc1ccc(-c2ccccc2C=O)cn1	MITF inh 114 | MITF inh conf inactive | AS interf ctr inactive
CCN1CCN(CCC(=O)Nc2ccc3c(c2)OCCO3)CC1	MITF inh 104 | MITF inh conf inactive | AS interf ctr inactive
Fc1ccccc1-c1cc(NCCCN2CCOCC2)nc(-c2cccnc2)n1	none
CCOC(=O)CCCC/C(=N\O)c1[nH]c(=O)[nH]c1C	MITF inh 99 | MITF inh conf 97 | AS interf ctr 65
COC(=O)CSc1nc2ccc(NC(=O)CSc3ccccn3)cc2s1	none
COCCNCCOc1cccc(Cl)c1Cl	MITF inh 72.1 | MITF inh conf inactive | AS interf ctr inactive
CC(C)N(CCNc1nc(N2CCc3ccccc3C2)nc2nc[nH]c12)C(C)C	none
COc1ccc(N2CCN(S(=O)(=O)c3ccccc3F)CC2)cc1	none
C=CCc1cccc(/C=N/NC(=O)c2cccnc2)c1O	none
CC(O)c1nc2ccccc2[nH]1 (stereo not given)	none
Cc1ccc(N2CC(=O)Nc3ccccc3S2(=O)=O)cc1Cl	none
O=C(NCCN1CCOCC1)c1cccc(Nc2ccc(-n3ccnc3)cc2)c1	none
COc1cccc(NC2=C(Cl)C(=O)N(c3ccccc3OC)C2=O)c1	none
Cc1ccc(C(C)C)c(Oc2cc(N)cc([N+](=O)[O-])c2)c1	none
